According to PubChem BioAssay:

Each compound was assayed on PRMT1 (protein arginine N-methyltransferase 1) (assay: small molecules binding arginine methyltransferase PRMT1 – biochemical, small-molecule microarray, 635 nm fluorescence, primary screen (AID 1088)). Conditions: higher = more signal.

SMILES	composite z-score
CC[C@@H](O[Si](C#C[Si](C(C)C)(C(C)C)C(C)C)(C(C)C)C(C)C)c1cn(Cc2cccc(Cl)c2)nn1	0.869
COC(=O)C1=CC(c2ccc(CO)cc2)=CC(C2CC2)N(Cc2cc3c(cc2Br)OCO3)C=C1C(=O)OC (stereo unspecified)	1.54
O=C(NCCN1CCOCC1)[C@@H]1c2ccccc2C(=O)N(CC23CC4CC(CC(C4)C2)C3)[C@H]1c1ccc(CO)cc1	1.55
COCCCNC(=O)[C@@]1(CCC(=O)OC(C)(C)C)N=C(c2ccc(OCCCO)cc2)O[C@H]1c1ccccc1	1.53
CN1C2C=C(c3ccc(CO)cc3)C(C3C(=O)N(C(N)=O)C(=O)C32)C1C1CC1 (stereo unspecified)	0.132
N#Cc1ccc(NN2C(C(O)c3ccc(B(O)O)cc3)C=CC3CN(c4ccccc4)C(=O)C32)cc1 (stereo unspecified)	-0.188
